# Reference: PubChem BioAssay (NCATS)
# Inconclusive results are not listed. Where a call stands in place of a potency, no number is given. Activity calls are given as the source filed them. Unless noted, the call rests on the fitted dose curve; in most records, active means well fitted curve in the direction sought with a large enough effect; inconclusive means small, poorly fitted or top-dose-only effect, or another doubt; inactive means no such curve, though single readings can be large; an effect the other way counts as inactive or inconclusive.
# Columns and labels:
# [1] = biological target: Beta-2 adrenergic receptor (Homo sapiens) (UniProt P07550); experiment: qHTS validation assay of beta-arrestin-biased ligands of beta2-adrenergic receptor (AID 485366)
# Outline: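 Screening used a titration range of up to 46 microM in a beta-arrestin recruitment Tango luciferase assay. Cells in 1% FBS medium were treated 18 hr at 37 degrees C, and luminescence was normalized to %Activity.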
# [2] = biological target: Thioredoxin reductase 1, cytoplasmic (Rattus norvegicus) (UniProt O89049); experiment: qHTS Assay for Substrates of Mammalian Selenoprotein Thioredoxin Reductase 1 (TrxR1) (AID 488772);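 further: series mostly up to about 57 µM; a drop in NADPH fluorescence below the no-compound background marks a TrxR1 substrate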
# Outline: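 In this dual-purpose format, potential substrates are identified from the first fluorescence read after selenite addition, not from the 8-minute delta. Rat enzyme is preincubated with NADPH and then with compound at ~22 deg C.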
# [3] = biological target: Thioredoxin reductase 1, cytoplasmic (Rattus norvegicus) (UniProt O89049); experiment: qHTS Assay for Inhibitors of Mammalian Selenoprotein Thioredoxin Reductase 1 (TrxR1) (AID 488773);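 further: drop in NADPH fluorescence over an 8 min run after selenite addition; series mostly up to about 57 µM; nearly all actives have a fitted effect of over 40% in size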
# Outline: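 Inhibition is scored from the loss of NADPH fluorescence between first and last reads of an 8-min kinetic run. Selenite (400 uM) was the substrate, added after 15 min compound preincubation at room temperature.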
# [4] = biological target: Flap endonuclease 1 (Homo sapiens) (UniProt P39748); experiment: qHTS Validation Assay for the Inhibitors of Human Flap endonuclease 1 (FEN1) (AID 488816)
# Outline: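 Enzyme reagent 10 nM; cpds pinned; 15 min RT preinc.; substrate 50 nM final; reads t=0 and 15 min; no-enzyme buffer wells as neg. control; normalized data, 4-parameter Hill fit.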
# [5] = biological target: M-phase phosphoprotein 8 (Homo sapiens) (UniProt Q99549); experiment: qHTS Validation Assay for Inhibitors for MPP8 Chromodomain Interactions with Methylated Histone Tails (AID 488949); further: top concentration of the series differs between compounds; nearly all actives have a fitted effect of over 55% in size
# Outline: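 MPP8 (50 nM) was pre-bound to 50 nM biotinylated H3(1-18)K9me3 peptide in PBS pH 7.4 with 0.01% Tween-20. Compounds were then added for 30 min at room temperature, and complex disruption was read by AlphaScreen with streptavidin donor and nickel-chelate acceptor beads.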
# [6] = biological target: Methanococcus maripaludis chaperonin (MmCpn) (UniProt Q6LX38); experiment: High-Throughput Screening for Modulators of Cytosolic Chaperonin Activity: MmCpn Primary Screen (AID 488978);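 further: 50 nM MmCpn enzyme hydrolysing 30 µM ATP at 37 °C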
# Outline: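 MmCpn at 50 nM final was preincubated 5 min at RT with compound. ATP was then added at 30 uM final for 10 min at 37 C. ADP formed was detected by Transcreener HTRF (665/590 nm).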
# [7] = biological target: D(1A) dopamine receptor (Homo sapiens) (UniProt P21728); experiment: HTS Assay for Allosteric Agonists of the Human D1 Dopamine Receptor: Primary Screen for Agonists (AID 488981)
# Outline: (§1)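 Tetracycline-induced HEK293 Trex D1 cells with forced coupling to calcium, loaded with no-wash calcium dye; kinetic fluorescence read 180 s after compound addition for agonism, then a further 180 s after an EC20 dopamine challenge for potentiation.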
# [8] = biological target: D(1A) dopamine receptor (Homo sapiens) (UniProt P21728); experiment: HTS Assay for Allosteric Agonists of the Human D1 Dopamine Receptor: Primary Screen for Potentiators (AID 488982)
# Outline: as §1
# [9] = Validation screen for small molecules that induce genotoxicity in human embryonic kidney (HEK293T) cells expressing luciferase-tagged ELG1 (AID 493106)
# Outline: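 Cells were dispensed at 2,000 per well, then 23 nL compound or DMSO was pinned in. After 16 hr at 37 °C and 5% CO2, ONE-Glo reagent was added. Luciferase activity was measured following 30 min at room temperature.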
# [10] = qHTS for Inhibitors of Cell Surface uPA Generation: Validation Assay (AID 493164);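 further: RAW 264.7 macrophage cells exposed to compound for 18 h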
# Outline: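 ATP-Lite luminescence read-out: ATP remains high when uPA activity-dependent LF translocation into the cytoplasm is blocked. RAW 264.7 cells, 18 h compound exposure at 37 C; 7-point titration, 2.45 nM to 38.3 uM final.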
# [11] = biological target: Chromobox protein homolog 1 (Homo sapiens) (UniProt P83916); experiment: qHTS Validation Assay for Inhibitors of HP1-beta Chromodomain Interactions with Methylated Histone Tails (AID 488953);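 further: loss of AlphaScreen luminescence from HP1-beta binding biotinylated H3K9me3 peptide; series mostly up to about 110 µM; nearly all actives have a fitted effect of over 50% in size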
# Outline: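 Disruption of preformed HP1-beta:H3K9me3 peptide complexes (both 50 nM, PBS pH 7.4 with 0.01% Tween-20) is measured by AlphaScreen after 30 min compound exposure at room temperature, using streptavidin donor and nickel chelate acceptor beads at 10 ug/mL final.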
# [12] = Nrf2 qHTS screen for inhibitors: Validation (AID 493153; active means well fitted inhibition curve with a large enough effect in the main read-out, with a control signal flat, not every such curve was filed as active); details: viability change: measured here: cytotoxicity max response
# Outline: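 A549 ARE_Fluc, 5% FBS OPTI-MEM; cpd titration, 18-24 h, 37°C/5% CO2. Read 1: CellTiter-Fluor (Ex 405/Em 525), cytotox. Read 2: luciferase lum, Nrf2 activity.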
# [13] = biological target: ATP-dependent 6-phosphofructokinase (Trypanosoma brucei brucei) (UniProt O15648); experiment: qHTS Validation Assay to Find Inhibitors of T. brucei phosphofructokinase (AID 485368)
# Outline: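 PFK-generated ADP was measured after 45 min at room temperature using ADP-Glo. The reaction contained 0.5 mM F6P and 0.1 mM ATP.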
# [14] = Quantitative high throughput screen for delayed death inhibitors of the malarial parasite plastid, 96 hour incubation (AID 488745);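 further: luciferase-expressing P. falciparum in erythrocytes at 2% hematocrit and 0.1% parasitemia; series mostly up to about 29 µM; nearly all actives have a fitted effect of over 70% in size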
# Outline: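 Readout is firefly luciferase luminescence from an integrated reporter in P. falciparum; lower signal marks inhibited growth. Cultures at 2% hematocrit and 0.1% parasitemia were treated with compound across two generations (96 h, 37 C, 5% CO2).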
# [15] = Quantitative high throughput screen for delayed death inhibitors of the malarial parasite plastid, 48 hour incubation (AID 488752); further: nearly all actives have a fitted effect of over 65% in size
# Outline: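 First, compound was pinned into RPMI 1640 medium containing 0.5% Albumax. Next, reporter-parasite-infected erythrocytes were added to 2% hematocrit and 0.1% parasitemia. After 48 h at 37 C under 5% CO2, luciferase detection reagent was added and luminescence read.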
# [16] = biological target: Transient receptor potential cation channel subfamily V member 1 (Homo sapiens) (UniProt Q8NER1); experiment: HTS Assay for Compounds that Act as Enhancers of the Vanilloid Receptor 1 (AID 488979)
# Outline: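 TRPV1 cells loaded with Fluo-8 calcium dye; compound added and Ca2+ signal (ex 480/em 520 nm) followed 3 min, then capsaicin at EC20 added and read 2 more min to detect enhancement.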
# [17] = biological target: Thyrotropin receptor (Homo sapiens) (UniProt P16473); experiment: qHTS Assay for Antagonists of the Thyroid Stimulating Hormone Receptor (AID 488980); further: series mostly up to about 58 µM
# Outline: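 TSHR-transfected HEK293 cells (2000/well) in HEPES-buffered HBSS with 70 uM RO 20-1724 were stimulated with 4 nM TSH (EC80, final) in the presence of compound. cAMP was measured by HTRF competition after lysis and 30 min at RT.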
# [18] = biological target: ATP-dependent 6-phosphofructokinase (Trypanosoma brucei brucei) (UniProt O15648); experiment: qHTS Assay to Find Inhibitors of T. brucei phosphofructokinase: hit validation (AID 492961);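 further: luminescence reports ADP formed as PFK phosphorylates fructose-6-phosphate with ATP; series mostly up to about 51 µM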
# Outline: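 Compounds titrated; %activity normalized to 0x and 1x enzyme controls, curve-fitted. Readout: ADP-Glo luminescence after 45 min room-temperature reaction of 1.25 nM PFK, 0.1 mM ATP, 0.5 mM F6P, pH 8.0.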
# [19] = biological target: Thyrotropin-releasing hormone receptor (Homo sapiens) (UniProt P34981); experiment: qHTS for Small Molecule Agonists and Allosteric Enhancers of Human TRH Receptor: Validation Screen for Agonists (AID 493127;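 active means calcium activation more than 3 SD above the typical response in the agonist read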;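 further: intracellular calcium rise by fluo-8 fluorescence before TRH EC20 addition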); details: TRH receptor agonist cell assay; at 2 µM; stronger effect = higher value
# Outline: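 Compounds are added by online pintool to dye-loaded TRHR cells while fluorescence is recorded every second. A rise in calcium signal during the agonist read marks activation; a later 10 nM TRH addition (EC20) serves the separate enhancer mode.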
# [20] = biological target: Galactokinase (Homo sapiens) (UniProt P51570); experiment: qHTS Validation Assay for Inhibitors of Human Galactokinase (GALK) (AID 493189)
# Outline: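 GALK (5 nM) with 35 uM ATP and 100 uM galactose in HEPES pH 8.0 with MgCl2, NaCl, DTT and BSA. Reaction ran 1 h at room temperature. Residual ATP read by Kinase-Glo Plus luminescence.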
# Sequence of ATP-dependent 6-phosphofructokinase (Trypanosoma brucei brucei) (O15648 whole entry, looked up): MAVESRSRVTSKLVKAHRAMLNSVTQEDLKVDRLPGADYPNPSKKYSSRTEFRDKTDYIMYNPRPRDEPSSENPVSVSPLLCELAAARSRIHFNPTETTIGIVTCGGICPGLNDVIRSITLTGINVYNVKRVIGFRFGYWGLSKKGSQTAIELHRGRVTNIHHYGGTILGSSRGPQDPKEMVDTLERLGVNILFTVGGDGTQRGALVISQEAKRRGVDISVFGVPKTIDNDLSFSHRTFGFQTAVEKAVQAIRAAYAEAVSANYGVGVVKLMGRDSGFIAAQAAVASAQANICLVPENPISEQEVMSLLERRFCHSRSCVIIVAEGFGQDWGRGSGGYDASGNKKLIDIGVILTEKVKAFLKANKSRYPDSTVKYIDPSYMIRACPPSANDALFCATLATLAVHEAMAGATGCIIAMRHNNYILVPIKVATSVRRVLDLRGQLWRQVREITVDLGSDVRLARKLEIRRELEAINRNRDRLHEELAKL
# Sequence of M-phase phosphoprotein 8 (Homo sapiens) (Q99549 whole entry, looked up): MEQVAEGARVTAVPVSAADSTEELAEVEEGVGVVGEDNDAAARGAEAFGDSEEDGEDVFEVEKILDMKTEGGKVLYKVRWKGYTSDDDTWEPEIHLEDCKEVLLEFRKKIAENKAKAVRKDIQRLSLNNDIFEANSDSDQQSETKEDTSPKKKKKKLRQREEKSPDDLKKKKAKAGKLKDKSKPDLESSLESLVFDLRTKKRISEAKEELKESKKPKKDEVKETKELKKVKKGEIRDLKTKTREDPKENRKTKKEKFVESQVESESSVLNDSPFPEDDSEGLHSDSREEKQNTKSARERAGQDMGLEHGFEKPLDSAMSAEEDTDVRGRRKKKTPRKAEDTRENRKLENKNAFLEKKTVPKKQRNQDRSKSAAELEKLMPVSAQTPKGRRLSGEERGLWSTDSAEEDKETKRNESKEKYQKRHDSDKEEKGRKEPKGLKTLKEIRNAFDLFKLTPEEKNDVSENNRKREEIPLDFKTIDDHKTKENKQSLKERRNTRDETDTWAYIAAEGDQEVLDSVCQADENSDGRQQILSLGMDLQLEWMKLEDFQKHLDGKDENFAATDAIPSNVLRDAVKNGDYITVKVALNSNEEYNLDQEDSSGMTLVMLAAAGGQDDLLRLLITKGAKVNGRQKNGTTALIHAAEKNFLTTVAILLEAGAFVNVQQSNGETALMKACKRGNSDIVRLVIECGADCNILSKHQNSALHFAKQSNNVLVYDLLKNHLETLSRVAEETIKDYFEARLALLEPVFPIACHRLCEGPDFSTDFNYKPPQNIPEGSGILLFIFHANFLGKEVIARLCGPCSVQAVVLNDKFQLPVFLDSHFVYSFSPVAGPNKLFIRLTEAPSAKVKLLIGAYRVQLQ
# Sequence of Chromobox protein homolog 1 (Homo sapiens) (P83916 whole entry, looked up): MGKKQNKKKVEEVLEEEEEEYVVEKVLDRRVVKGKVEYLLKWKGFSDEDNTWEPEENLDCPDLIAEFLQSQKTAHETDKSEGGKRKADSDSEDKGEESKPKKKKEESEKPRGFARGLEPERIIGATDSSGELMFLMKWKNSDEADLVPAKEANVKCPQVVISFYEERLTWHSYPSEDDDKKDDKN
# Sequence of Thyrotropin receptor (Homo sapiens) (P16473 whole entry, looked up): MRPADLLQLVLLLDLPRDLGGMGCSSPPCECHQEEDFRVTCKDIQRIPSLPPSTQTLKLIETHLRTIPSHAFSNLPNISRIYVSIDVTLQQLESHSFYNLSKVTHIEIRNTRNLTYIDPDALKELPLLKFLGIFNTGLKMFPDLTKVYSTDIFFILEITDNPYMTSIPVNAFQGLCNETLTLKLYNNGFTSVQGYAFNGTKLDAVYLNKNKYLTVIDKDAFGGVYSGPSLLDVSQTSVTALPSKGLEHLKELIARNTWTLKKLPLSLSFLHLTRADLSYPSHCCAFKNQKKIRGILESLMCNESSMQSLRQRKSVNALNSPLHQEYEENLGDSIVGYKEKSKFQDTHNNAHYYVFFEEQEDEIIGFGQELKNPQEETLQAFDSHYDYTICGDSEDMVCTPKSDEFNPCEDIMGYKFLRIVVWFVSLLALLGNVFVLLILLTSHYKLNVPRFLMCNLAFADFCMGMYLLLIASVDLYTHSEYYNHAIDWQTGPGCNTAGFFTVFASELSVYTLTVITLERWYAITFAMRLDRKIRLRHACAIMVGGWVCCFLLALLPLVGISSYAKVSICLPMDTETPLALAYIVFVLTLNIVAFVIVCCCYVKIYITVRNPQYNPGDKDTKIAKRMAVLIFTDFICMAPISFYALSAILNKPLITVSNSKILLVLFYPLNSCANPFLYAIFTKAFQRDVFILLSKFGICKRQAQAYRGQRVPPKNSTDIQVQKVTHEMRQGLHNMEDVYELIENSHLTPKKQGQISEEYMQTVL
# Sequence of Flap endonuclease 1 (Homo sapiens) (P39748 whole entry, looked up): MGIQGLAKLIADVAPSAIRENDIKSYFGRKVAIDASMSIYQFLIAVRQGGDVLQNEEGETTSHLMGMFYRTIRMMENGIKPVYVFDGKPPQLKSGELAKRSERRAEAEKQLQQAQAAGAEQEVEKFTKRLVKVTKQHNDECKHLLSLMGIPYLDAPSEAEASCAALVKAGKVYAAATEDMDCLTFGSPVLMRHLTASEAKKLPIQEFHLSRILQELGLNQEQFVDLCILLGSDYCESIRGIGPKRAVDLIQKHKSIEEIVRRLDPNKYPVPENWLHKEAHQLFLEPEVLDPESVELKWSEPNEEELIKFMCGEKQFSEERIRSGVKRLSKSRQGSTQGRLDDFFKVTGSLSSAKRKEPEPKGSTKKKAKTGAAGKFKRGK
# Sequence of Transient receptor potential cation channel subfamily V member 1 (Homo sapiens) (Q8NER1 whole entry, looked up): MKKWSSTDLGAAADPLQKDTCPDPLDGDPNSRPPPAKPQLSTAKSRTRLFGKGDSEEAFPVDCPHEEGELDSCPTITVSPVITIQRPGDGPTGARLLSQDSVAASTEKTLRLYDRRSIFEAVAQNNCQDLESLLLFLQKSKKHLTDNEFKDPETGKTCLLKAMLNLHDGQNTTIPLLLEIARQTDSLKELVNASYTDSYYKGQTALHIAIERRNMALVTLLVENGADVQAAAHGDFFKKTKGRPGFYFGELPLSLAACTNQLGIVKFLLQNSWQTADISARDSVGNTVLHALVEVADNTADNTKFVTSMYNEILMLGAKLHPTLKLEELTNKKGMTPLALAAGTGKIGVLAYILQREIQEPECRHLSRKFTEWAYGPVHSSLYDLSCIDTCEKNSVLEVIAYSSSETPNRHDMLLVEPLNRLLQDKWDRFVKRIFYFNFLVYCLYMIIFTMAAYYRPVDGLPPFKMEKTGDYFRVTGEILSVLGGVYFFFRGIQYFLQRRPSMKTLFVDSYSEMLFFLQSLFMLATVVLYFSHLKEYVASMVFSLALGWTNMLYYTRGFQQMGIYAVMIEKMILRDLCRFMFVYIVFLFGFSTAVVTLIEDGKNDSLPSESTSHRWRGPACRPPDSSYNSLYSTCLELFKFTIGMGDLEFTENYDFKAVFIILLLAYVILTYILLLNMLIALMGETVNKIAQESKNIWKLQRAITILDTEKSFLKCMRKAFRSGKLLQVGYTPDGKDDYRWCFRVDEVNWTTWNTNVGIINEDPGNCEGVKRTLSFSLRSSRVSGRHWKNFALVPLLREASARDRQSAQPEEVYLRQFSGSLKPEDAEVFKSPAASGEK
# Sequence of Beta-2 adrenergic receptor (Homo sapiens) (P07550 whole entry, looked up): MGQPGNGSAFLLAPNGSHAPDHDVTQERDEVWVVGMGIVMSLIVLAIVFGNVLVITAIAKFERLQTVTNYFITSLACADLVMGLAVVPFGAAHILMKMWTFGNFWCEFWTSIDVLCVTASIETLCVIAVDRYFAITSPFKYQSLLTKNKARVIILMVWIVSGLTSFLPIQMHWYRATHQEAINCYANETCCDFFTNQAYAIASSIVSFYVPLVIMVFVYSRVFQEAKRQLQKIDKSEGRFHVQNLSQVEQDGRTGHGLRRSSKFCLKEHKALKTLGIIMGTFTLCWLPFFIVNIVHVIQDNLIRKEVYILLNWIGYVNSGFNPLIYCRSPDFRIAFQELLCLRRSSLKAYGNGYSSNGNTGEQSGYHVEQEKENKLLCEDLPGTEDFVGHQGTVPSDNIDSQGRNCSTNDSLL
# Sequence of Thioredoxin reductase 1, cytoplasmic (Rattus norvegicus) (O89049 whole entry, looked up): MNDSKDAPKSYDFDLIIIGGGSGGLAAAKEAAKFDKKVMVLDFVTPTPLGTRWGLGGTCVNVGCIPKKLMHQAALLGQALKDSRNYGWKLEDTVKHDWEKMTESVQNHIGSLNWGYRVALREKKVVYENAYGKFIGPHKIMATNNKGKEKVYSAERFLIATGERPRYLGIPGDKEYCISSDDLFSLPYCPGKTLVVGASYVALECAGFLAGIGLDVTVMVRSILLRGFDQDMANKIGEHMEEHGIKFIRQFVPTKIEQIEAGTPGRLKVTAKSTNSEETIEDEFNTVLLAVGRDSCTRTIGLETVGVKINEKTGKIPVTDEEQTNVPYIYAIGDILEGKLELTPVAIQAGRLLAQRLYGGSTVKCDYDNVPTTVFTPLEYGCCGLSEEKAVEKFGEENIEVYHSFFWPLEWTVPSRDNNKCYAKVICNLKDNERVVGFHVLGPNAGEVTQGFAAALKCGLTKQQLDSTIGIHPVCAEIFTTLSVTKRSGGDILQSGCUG
# Sequence of Thyrotropin-releasing hormone receptor (Homo sapiens) (P34981 whole entry, looked up): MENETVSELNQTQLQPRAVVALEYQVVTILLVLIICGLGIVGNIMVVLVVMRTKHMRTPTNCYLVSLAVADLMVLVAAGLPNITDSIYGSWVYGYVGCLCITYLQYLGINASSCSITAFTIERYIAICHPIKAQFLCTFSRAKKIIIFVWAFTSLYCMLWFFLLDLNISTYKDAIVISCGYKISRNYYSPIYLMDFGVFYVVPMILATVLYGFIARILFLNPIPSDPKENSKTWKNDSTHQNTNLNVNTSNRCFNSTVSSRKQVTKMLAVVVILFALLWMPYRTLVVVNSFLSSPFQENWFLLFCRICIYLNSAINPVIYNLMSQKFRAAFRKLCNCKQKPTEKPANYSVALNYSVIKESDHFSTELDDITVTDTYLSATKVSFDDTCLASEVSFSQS
smiles,measurement,setting,value
COc1cc2c(cc1O)CC[C@@H]1[C@@H]2CC[C@]2(C)[C@@H](O)CC[C@@H]12,outcome,[1],inactive
same,outcome,[2],inactive
same,outcome,[3],inactive
same,outcome,[4],inactive
same,Potency,[5],inactive
same,outcome,[6],inactive
same,Potency,[7],inactive
same,outcome,[8],inactive
same,outcome,[9],inactive
same,outcome,[10],inactive
CCCC1O[C@@H]2C[C@H]3[C@@H]4CCC5=CC(=O)C=C[C@]5(C)[C@H]4[C@@H](O)C[C@]3(C)[C@]2(C(=O)CO)O1 (some centres undefined),outcome,[1],inactive
same,outcome,[2],inactive
same,outcome,[3],inactive
same,outcome,[4],inactive
same,Potency,[5],inactive
same,Potency,[11],inactive
same,outcome,[6],inactive
same,Potency,[7],inactive
same,outcome,[8],inactive
same,outcome,[9],inactive
same,outcome,[12],inactive
same,viability change,[12],-3.74%
same,outcome,[10],inactive
C[C@]12CC[C@@H]3c4ccc(O)cc4CC[C@H]3[C@@H]1CC[C@@H]2O,outcome,[1],inactive
same,Potency,[13],inactive
same,Potency,[14],inactive
same,Potency,[15],inactive
same,outcome,[2],inactive
same,outcome,[3],inactive
same,outcome,[4],inactive
same,Potency,[5],inactive
same,Potency,[11],inactive
same,outcome,[6],inactive
same,outcome,[16],inactive
same,outcome,[17],inactive
same,Potency,[7],inactive
same,outcome,[8],inactive
same,outcome,[18],inactive
same,outcome,[9],inactive
same,activation,[19],4.75% (inactive)
same,outcome,[12],inactive
same,viability change,[12],1.87%
same,outcome,[10],inactive
same,outcome,[20],inactive
CC(C)NC[C@@H](O)COc1cccc2ccccc12,Potency,[5],inactive
same,activation,[19],1.94% (inactive)
CC(C)C[C@H]1C(=O)N2CCC[C@H]2[C@]2(O)O[C@](NC(=O)[C@@H]3C=C4c5cccc6[nH]c(Br)c(c56)C[C@H]4N(C)C3)(C(C)C)C(=O)N12,outcome,[1],inactive
same,outcome,[2],inactive
same,outcome,[3],inactive
same,outcome,[4],inactive
same,Potency,[5],inactive
same,outcome,[6],inactive
same,Potency,[7],inactive
same,outcome,[10],inactive
CC1(C)CCC(NC(=O)[C@@H](N)CCC(=O)O)CC1,outcome,[1],inactive
same,Potency,[13],inactive
same,Potency,[14],inactive
same,Potency,[15],inactive
same,outcome,[2],inactive
same,outcome,[3],inactive
same,outcome,[4],inactive
same,Potency,[5],inactive
same,Potency,[11],inactive
same,outcome,[6],inactive
same,outcome,[16],inactive
same,outcome,[17],inactive
same,Potency,[7],inactive
same,outcome,[8],inactive
same,outcome,[18],inactive
same,outcome,[9],inactive
same,activation,[19],0.125% (inactive)
same,outcome,[12],inactive
same,viability change,[12],2.98%
same,outcome,[10],inactive
same,outcome,[20],inactive
N[C@@H](Cc1cnc[nH]1)C(=O)O,outcome,[1],inactive
same,Potency,[13],inactive
same,Potency,[14],inactive
same,Potency,[15],inactive
same,outcome,[2],inactive
same,outcome,[3],inactive
same,outcome,[4],inactive
same,Potency,[5],inactive
same,Potency,[11],inactive
same,outcome,[6],inactive
same,outcome,[16],inactive
same,outcome,[17],inactive
same,Potency,[7],inactive
same,outcome,[8],inactive
same,outcome,[18],inactive
same,outcome,[9],inactive
same,activation,[19],0.0625% (inactive)
same,outcome,[12],inactive
same,viability change,[12],0.846%
same,outcome,[10],inactive
same,outcome,[20],inactive
CN(C)/N=N/c1nc[nH]c1C(N)=O,outcome,[18],inactive
CN(C)CCCOc1nn(Cc2ccccc2)c2ccccc12,outcome,[18],inactive
CNCCC(Oc1ccccc1C)c1ccccc1 (centres undefined),outcome,[1],inactive
same,Potency,[14],inactive
same,Potency,[15],inactive
same,outcome,[2],inactive
same,Potency,[5],inactive
same,outcome,[6],inactive
same,outcome,[17],inactive
same,Potency,[7],inactive
same,outcome,[8],inactive
same,outcome,[18],inactive
same,outcome,[9],inactive
same,outcome,[12],inactive
same,viability change,[12],3.06%
same,outcome,[10],inactive
same,outcome,[20],inactive
CN=C(NC#N)Nc1ccc(C2=NNC(=O)CC2C)cc1 (centres undefined),Potency,[14],inactive
same,Potency,[15],inactive
same,Potency,[5],inactive
same,outcome,[16],inactive
same,outcome,[17],inactive
same,outcome,[20],inactive
